Shown are actives, neighbours in structure and some others; about 4.6% of the full set was active somewhere.
ADAM10 inh: inhibits human ADAM10; recombinant ADAM10, EDANS/DABCYL FRET peptide cleavage, 3 h; AID 720582; inhibition, % at 7 µM; hit rate 0.62% among 370,000; O14672;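 active means inhibition above a per-campaign cutoff equal to the mean of compounds falling between control-based bounds plus 3 SD, cut at about 20% in these data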;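 further: 0% = DMSO wells while the 100% control is not disclosed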
ADAM17 inh: inhibitors of human ADAM17 | P78536 | recombinant ADAM17, EDANS/DABCYL FRET peptide cleavage | inhibition, % at 6.95 µM | hit rate 0.83% among 370,000 | AID 720648;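 active means inhibition above the mean of compounds lying between control limits plus 3 SD, set per campaign, cut at about 8.5% in these data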;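 further: 0% = DMSO-only wells as the low control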
FAS-TE inh: FAS thioesterase (human) inhibition. P49327. inhibition, % at 15 µM. AID 602261. recombinant FAS-TE, OMFH fluorogenic substrate, fluorescence endpoint. hit rate 0.67% among 360,000;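 active means compounds whose normalised, plate-corrected inhibition of enzyme fluorescence in the single-dose primary screen is 50% or more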;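 further: 0% = DMSO with enzyme and 100% = substrate without enzyme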
KLK7 zymogen act: activates the human kallikrein-7 zymogen. purified proKLK7, EDANS-DABCYL substrate fluorescence; 100% is mature enzyme control, 0% vehicle. activation, % at 7 µM. hit rate 0.9% among 370,000. AID 652039;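 active means activation above the mean of all tested compounds plus 3 SD, computed per campaign excluding outliers beyond control limits, cut at about 13% in these data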
NR3A LBD binder: modulators (binders) of human NR3A ligand-binding domain | hit rate 2.5% among 340,000 | NR3A LBD differential scanning fluorimetry, Tm shift; 0% = protein alone, 100% = glycine-bound protein | Tm shift relative to glycine control, % at 25 µM | AID 1259313;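 active means melting temperature shift of at least 10% of the positive control shift, at one fixed dose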
Numbers without * were called inactive; . = no result given.

SMILES	ADAM10 inh	ADAM17 inh	FAS-TE inh	KLK7 zymogen act	NR3A LBD binder
S=C(NCCCc1ccccc1)Nc1ccc(Cl)cc1	10.0	7.7	39.1	0.2	22.0*
CC(C)CNc1cccc2c1S(=O)(=O)N(Cc1cn(Cc3ccc(F)cc3)nn1)Cc1ccccc1O2	-17.6	0.5	.	-10.5	.
O=C(Cc1ccc(F)cc1)Nc1nc(-c2ccc(F)cc2)cs1	2.6	-1.7	8.6	-0.6	-2.4
O=C(CSc1nnc(-c2ccc(O)cc2)o1)Nc1ccccc1	1.2	0.5	0.1	0.1	13.5*
COc1ccc(NC(=O)c2cc(-c3ccc(F)cc3C)n[nH]2)cc1OC	-9.7	4.4	0.1	-0.2	.
C=CCN=C1NC(CCc2ccccc2)C(C(=O)OC)=C(C)N1Cc1cccc(C(F)(F)F)c1 (stereo unspecified)	-15.1	-5.9	.	1.0	.
O=C(Nc1cccc(-c2nc3ccccc3s2)c1)c1cccs1	11.2	1.1	43.7	-0.4	11.8*
C=CC[C@]12C[C@@]3(O[C@H](c4ccccn4)N=C3C[C@H](c3ccc(OC)cc3)[C@H]1C)N(C1CCN(Cc3ccccc3)CC1)C2=O	4.6	2.6	.	0.4	.
O=C(Nc1ccc(/C=C/c2nc3ccccc3o2)cc1)c1cccc(C(F)(F)F)c1	-22.1	4.1	13.8	-1.0	16.8*
CC(C)(C)CSc1nnc(-c2cccnc2)n1Cc1ccccc1	-0.5	-0.8	.	0.4	.
CCOc1ccc(NC(=O)CN(C)C(=O)Cc2c[nH]c3ccccc23)cc1OCC	-16.6	-8.0	-6.6	0.1	-1.2
COCCCn1c(SCc2cccc(C(F)(F)F)c2)nc2cc(OC)c(OC)cc2c1=N	3.2	4.0	38.3	-0.8	10.4*
CCOC(=O)c1sc(NC(=O)Nc2cccc(Cl)c2)cc1C	-0.9	2.5	4.2	-4.6	23.5*
O=C(Nc1ccc(Nc2ccccc2)cc1)c1ccc(Cl)cc1	2.4	2.8	33.5	0.5	31.9*
Cc1ccc(NC(=O)Cc2cccc(OC(F)(F)F)c2)c(S(=O)(=O)N2CCOCC2)c1	-0.4	0.1	.	0.1	.
Cn1cnc2c1c(=O)[nH]c(=O)n2Cc1ccccc1	-1.5	-2.5	-3.9	-0.3	10.3*
COc1ccc(-c2ccc(OC)c([C@H]3[C@H]4C=CC[C@@H](C)[C@@H]4C(=O)N3Cc3ccccc3)c2)cc1OC	3.7	1.6	35.5	-0.4	-2.5
Cc1ccc(-n2nnnc2-c2cnc3ccc(Cl)cc3c2-c2ccccc2)cc1	1.4	6.8	21.6	0.0	-2.8
O=C(Nc1ccccc1)c1cccc(N2C(=O)CCC2=O)c1	1.3	-3.8	-5.8	0.3	0.0
CCn1c(=O)[nH]n(C/C(C)=C\c2c[n+](Cc3ccc4c(c3)OCO4)c(N)[nH]2)c1=O	-9.6	-6.1	.	.	.
CCn1c(SCC(=O)c2ccc(-c3ccccc3)cc2)nnc1-c1ccc(C(C)(C)C)cc1	-8.3	2.4	.	0.4	.
COc1ccc(-n2c(=S)[nH]c3cc(C(=O)Nc4cc(C(N)=O)ccc4OC)ccc3c2=O)c(OC)c1	-15.7	-2.9	-1.9	0.1	-2.8
COc1ccc2cc(-c3ccsc3)ncc2c1	-78.2	-18.1	-0.2	0.4	30.4*
Cc1[nH]n(-c2ccccc2)c(=O)c1C1(C(F)(F)F)C(=O)N(c2ccccc2)C2=C1C(=O)CC(C)(C)C2 (stereo unspecified)	-5.5	-4.2	-3.1	0.9	12.7*
CCN(CC)C(=O)CSc1nc2c(sc(=S)n2-c2ccccc2)c(=O)n1-c1ccc(OC)cc1OC	-9.7	3.5	28.9	0.1	11.6*
SMILES	ADAM10 inh	ADAM17 inh	FAS-TE inh	KLK7 zymogen act	NR3A LBD binder
O=C(OCc1cn(Cc2c(F)cccc2F)nn1)N1CCCC1	1.1	-1.0	.	0.4	.
COC(=O)c1ccc(NC(=O)CN2CCOCC2)cc1	0.6	-5.0	-7.1	0.4	12.7*
O=C(NCc1ccccc1)c1onc(CSc2ccc(Cl)cc2)c1C(=O)NCc1ccccc1	1.6	0.6	25.2	0.0	-3.7
CCOC(=O)c1cccc(-c2cc(C(=O)OC)c3n(c2=O)CCC3)c1	-44.8	-15.2	.	0.9	.
CCn1cc(CNC(=O)c2cc(COc3ccc(F)cc3Cl)on2)cn1	-1.0	0.9	-2.5	-0.5	116.1*
COc1ccc(NC(=O)c2cc(-c3cc(C)ccc3O)n[nH]2)cc1Cl	16.6	-0.6	-9.4	-0.2	326.2*
Cc1coc2c(C)c3oc(=O)c(CCC(=O)NCCCN4CCCC4=O)c(C)c3cc12	-268.8	-67.8	-2.7	5.2	-1.8
O=C(Nn1c(O)c(C=C2N=c3ccccc3=N2)sc1=S)c1ccccc1Cl	-18.8	-3.9	-5.5	0.2	23.2*
CC(C)(O)C(=O)NNC(=S)Nc1cccc(C(F)(F)F)c1	1.4	-0.6	-14.4	-0.1	-2.4
O=C(NCc1ccccc1)[C@@H]1CCCN1C(=O)[C@H]1CCCN1C(=O)c1ccc(Cl)c(Cl)c1	-3.7	-1.4	.	0.1	.
Nc1nnc(CC(=O)N/N=C/c2cc([N+](=O)[O-])cc(Br)c2O)s1	1.9	-0.2	24.4	0.3	17.6*
O=S(=O)(Nc1nnc(C2CCCCC2)s1)c1ccc(F)cc1	-1.1	-0.5	0.2	-0.3	2.5
COc1ccc(CN2CCC(CNC(=O)Nc3ccc(Cl)cc3)CC2)cc1	-7.2	5.1	.	-0.9	.
Cc1ccccc1CS(=O)(=O)Cc1ccc(C(=O)Nc2ccccc2C)o1	4.2	-1.6	.	-0.3	.
O=C(Nc1cc(S(=O)(=O)N2CCOCC2)ccc1N1CCCC1)c1cc2c(s1)CCCC2	1.9	1.8	.	.	.
COC(=O)[C@]12C[C@H](CC(=O)NCc3ccc(OC)c(OC)c3)C(=O)N(Cc3ccc(Cl)cc3Cl)C1=C[C@H](C(C)C)O[C@@H]2C1CC1	10.8	3.8	.	0.3	.
COc1ccc(CN(CCN2CCOCC2)C(=O)c2cccc(F)c2F)cc1OC	0.5	0.2	.	-0.3	.
O=C(c1ccc(Cl)c(Cl)c1)N1CCN(c2ccnc3cc(Cl)ccc23)CC1	8.6	2.8	.	.	.
Cc1ccc(NC(=O)N2N=C(c3ccc(F)cc3)CC2c2ccc(F)cc2)cc1 (stereo unspecified)	2.8	3.0	23.7	0.4	18.8*
O=C(c1ccc(NC(=S)Nc2ccc(Cl)c(Cl)c2)cc1)N1CCCC1	-12.6	-5.2	6.8	0.7	15.0*
Cc1ccc(C(C(=O)NC2CCCC2)N(C(=O)CNC(=O)c2cccs2)c2cccnc2)o1 (stereo unspecified)	-1.8	-0.5	-0.8	0.4	0.3
Cc1c(Cc2ccccc2)c(=O)oc2cc(OCC(=O)c3ccccc3)ccc12	-334.8	-99.1	23.8	10.5	-9.0
CN=C1NC(=O)/C(=C\c2cc(C)n(-c3ccccc3F)c2C)S1	-7.8	0.0	.	.	.
COc1ccc2c(c1)cc(C(=O)N/N=C/c1c(O)c(C(=O)O)cc3ccccc13)n2C	-133.4	-63.4	24.4	-72.7	11.2*
N#CCC(=O)Nc1ccc(C(=O)NCCc2c[nH]c3ccccc23)cc1	-3.5	-1.1	-0.5	-0.5	18.4*
CCOC(=O)c1[nH]c(C)c(CN(CCc2ccc(OC)c(OC)c2)C(=O)CCCC(=O)O)c1C	8.8	0.6	-5.1	0.1	14.6*
Fc1ccc(NC(=S)NCCc2ccc(Cl)cc2)cc1	-4.1	3.3	7.5	0.8	22.6*

Bioassay records deposited in PubChem by several laboratories.
